Compound activity (PubChem BioAssay)
SARS PLpro yeast = inhibitors of SARS-CoV papain-like protease in yeast; S. cerevisiae expressing SARS-CoV PLpro, growth rescue; Potency, µM (highest dose often 32.9 µM), for inactives: at the highest dose activity, positive = growth rescue, hits mostly activators; 0.19% of 330,000 active; also: potency is read from the fitted curve at half-maximal effect; 0% is about no effect; nearly all actives have a fitted effect of over 55% in size
LmPK inh = LmPK (Leishmania mexicana) enzyme inhibition | Q27686 | purified LmPK, Kinase-Glo ATP luminescence, 1 h | Potency, µM (highest dose often 57.5 µM), without a hit: at the highest dose activity change, negative = inhibition, actives largely listed as inhibitors | 0.37% of 290,000 active; active = well fitted curve in the direction sought with a large enough effect; inconclusive = small, poorly fitted or top-dose-only effect, or another doubt; inactive = no such curve, though single readings can be large; an effect the other way counts as inactive or inconclusive; also: potency is read from the fitted curve at half-maximal effect; % is scaled to controls: 0 for no effect and ±100 for the full control effect
Target sequence (Q27686 whole entry, looked up): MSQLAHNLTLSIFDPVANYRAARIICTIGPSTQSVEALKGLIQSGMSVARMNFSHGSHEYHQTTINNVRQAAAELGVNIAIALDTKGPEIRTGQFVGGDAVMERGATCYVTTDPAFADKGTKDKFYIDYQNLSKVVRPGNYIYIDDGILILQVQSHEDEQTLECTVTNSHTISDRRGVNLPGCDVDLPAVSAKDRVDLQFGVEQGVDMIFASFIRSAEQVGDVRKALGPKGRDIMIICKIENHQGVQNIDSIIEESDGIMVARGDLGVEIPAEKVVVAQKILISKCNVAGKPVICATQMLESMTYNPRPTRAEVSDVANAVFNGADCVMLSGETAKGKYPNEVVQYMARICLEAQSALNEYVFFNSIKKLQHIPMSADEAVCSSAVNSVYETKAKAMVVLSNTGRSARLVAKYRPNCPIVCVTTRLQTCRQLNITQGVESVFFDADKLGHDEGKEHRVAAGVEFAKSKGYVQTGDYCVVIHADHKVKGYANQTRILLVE
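Screened at intermediate enzyme activity to detect both inhibitors and activators: LmPK at 0.1 nM, with a 0.5 nM enzyme column as activation reference. PEP 0.5 mM, ADP 0.1 mM; ATP detected by luminescence after 1 h.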
CHX counter = counter-screen hit for Shiga toxin inhibitors, cycloheximide; max response, %; 12% of 300,000 active; cell reporter, cycloheximide protein synthesis inhibition counterscreen; AID 2314; in the data active = max response mostly above about 13%, no sharp cut-off; inactive = mostly below about 14%; also: read at 38.3 µM for the half of the compounds with a filed dose; 0% is about no effect
NS1 function inh = influenza NS1 inhibition; AID 2326; Potency, µM (top dose mostly 46.1 µM), without a hit: at the top dose activity, positive = more growth; 0.4% of 270,000 active; also: potency is read from the fitted curve at half-maximal effect; actives are rising curves; nearly all actives have a fitted effect of over 50% in size
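Growth recovery, yeast-based: influenza A NS1 expressed in S. cerevisiae causes slow growth, and suppressors are detected by OD600. The parent strain without NS1 is used as positive control.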
Shiga toxin inh = blocks Shiga toxin action in Vero cells. Vero cells, Shiga toxin protein synthesis inhibition reporter. inhibition, % at 38.7 µM. 9.2% of 290,000 active; in the data active = inhibition mostly above about 28%, no sharp cut-off; inactive = mostly below about 43%; also: 0% is about no effect
Tb PYK inh = T. brucei pyruvate kinase inhibition; Q57TT1; TbPYK enzyme, Kinase-Glo Plus ATP luminescence, 45 min; Potency, µM (series often up to 76.8 µM), without a hit: at the top dose activity, negative = inhibition, actives largely listed as inhibitors; 0.12% of 410,000 active; active = well fitted curve in the direction sought with a large enough effect; inconclusive = small, poorly fitted or top-dose-only effect, or another doubt; inactive = no such curve, though single readings can be large; an effect the other way counts as inactive or inconclusive; also: potency is read from the fitted curve at half-maximal effect; % is scaled to controls: 0 for no effect and ±100 for the full control effect; nearly all actives have a fitted effect of over 50% in size
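Readout: single end-point luminescence (Kinase-Glo Plus, 10 min). Reaction conditions were TbPYK/substrate plus 130 uM ADP, 45 min at RT, pH 7.2 TEA buffer. No-enzyme wells served as controls, and data were normalized before concentration-response fitting.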
Numbers without * were called inactive; u = inconclusive; x = no result shown; + = active, no number. This is one part of a sample in which hits are shown more often than they occur. Unless noted, calls follow the shape of the full dose curve.

SMILES	SARS PLpro yeast	LmPK inh	CHX counter	NS1 function inh	Shiga toxin inh	Tb PYK inh
COC(/C(=N/O)c1ccc(Cl)cc1)c1ccccc1 (configuration not stated)	-9%	-1%	33*	-38%	50*	6%
O=C(OCC(=O)N1CCOCC1)c1ccc(Br)cc1	0%	0%	20*	-4%	60	4%
COc1ccc(NC(=O)Nc2nnc(C(C)C)s2)cc1	6%	4%	42*	-1%	62*	-12%
Cc1ccc2nc(-c3ccc(N4C(=O)CC(N5CCCC(C)C5)C4=O)cc3)sc2c1 (configuration not stated)	x	8%	70*	-10%	143*	x
O=c1c2ccccc2nnn1CSc1nnc2sc3ccccc3n12	-3%	u	38*	0%	79*	x
COc1ccc(C2C(=O)NN=C2C)cc1 (configuration not stated)	x	x	x	x	x	-1%
CCOc1ccc(/C(O)=C2/C(=O)C(=O)N(CC3CCCO3)C2c2ccco2)cc1 (configuration not stated)	1%	7%	15*	15%	42*	-2%
O=C(CNc1ccccc1)Nc1ccc(F)cc1	-2%	-12%	75*	u	118*	3%
C/C(=N\Nc1c(Cl)c(Cl)nc(C(=O)O)c1Cl)c1ccc(O)cc1	-2%	-3%	-1	24%	-5	0%
Nc1[nH]n(-c2ccccc2)c(=O)c1N=Nc1ccccc1[N+](=O)[O-]	-3%	2%	13*	-2%	25	1%
O=C(COc1ccc(Cl)cc1Cl)NC(=S)Nc1ccccc1C(=O)O	-1%	1%	23*	-8%	35*	x
O=C(Nc1nc(COc2ccccc2)cs1)C12CC3CC(CC(C3)C1)C2	u	2%	19	-8%	27	2%
COc1ccc(C)cc1NC(=O)C(Sc1nnc(Nc2ccccc2F)s1)c1ccccc1 (configuration not stated)	-4%	3%	11*	u	-6	2%
CCc1ccc(OCc2ccc(C(=O)OC)o2)cc1	-2%	-4%	67*	-8%	154*	1%
CCOC(=O)N1CCC(=NNC(=O)c2ccc(O)cc2)CC1	-5%	-2%	15	-3%	17	2%
Cc1ccc(Nc2c(-c3c[nH]c4ccccc34)nc3cc(C)ccn23)cc1	x	x	x	x	x	-12%
O=C(NCc1ccccc1Cl)c1ccc(-c2ccccc2)cc1	-4%	-1%	22*	-5%	47*	-9%
COc1cccc(-c2nc(-c3ccncc3)no2)c1	0%	-13%	35*	-2%	121*	-8%
Cc1ccc(NS(=O)(=O)c2ccc(NC(=O)c3cccs3)cc2)c(C)c1	-1%	0%	5	14%	17	-16%
COC(=O)[C@@]1(C(C)C)N=C(c2cc(OC)c(OC)c(OC)c2)[C@]2(O1)C(=O)N(C)c1ccc(Br)cc12	x	x	x	x	x	3%
O=C(Nc1ccccc1C(=O)N/N=C/c1ccco1)c1ccc(Cl)cc1	-19%	-16%	19*	-4%	76*	-12%
COC(=O)CSc1nnc(Cc2ccccc2)n1-c1ccc(C)cc1	9%	2%	14*	-1%	0	-5%
CCc1cc(-c2n[nH]c(C)c2-c2ccccc2Cl)c(O)cc1OC	-11%	-1%	32*	0%	80*	2%
O=C(CNC(=O)c1ccccc1Br)N/N=C/c1cccs1	0%	1%	-3	6%	18	-7%
CS(=O)(=O)C1=NSC2=NC(=O)/C(=C\c3ccc(OS(=O)(=O)c4ccccc4)cc3)C(=N)N21	-5%	-10%	16*	19%	34*	4%
SMILES	SARS PLpro yeast	LmPK inh	CHX counter	NS1 function inh	Shiga toxin inh	Tb PYK inh
COc1ccc(N(/N=C2\Sc3ccccc3C2=O)C(C)=O)cc1	-7%	-3%	60*	x	+	6%
CCOC(=O)c1sc(NC(=O)c2ccco2)c(C#N)c1C	-1%	0%	-4	-7%	-14	-13%
O=C(c1ccoc1)N1CCN(c2cc(-c3ccco3)nc3cc(-c4ccccc4)nn23)CC1	x	x	x	x	x	-16%
O=C(CCC1N=C2c3ccccc3N=C(SCc3cccc(F)c3)N2C1=O)NCCc1ccccc1 (configuration not stated)	x	x	x	x	x	-4%
Cc1cccc(OCC(=O)Nc2ccc3c(C)cc(=O)oc3c2)c1	-2%	2%	5	9%	-3	-1%
COc1ccc2nc(N)sc2c1	-13%	-8%	13	-6%	9	6%
CCOc1ccccc1N(CC)C(=O)c1noc2c1COc1ccc(C)cc1-2	x	x	x	x	x	-5%
O=C1CCN(Cc2ccccc2)CCN1CCSc1ccccc1	11%	-2%	42*	-2%	41*	-5%
Oc1ccc(NCc2cccs2)cc1	-8%	-2%	24*	-1%	-2	u
O=C(NC1CCCCC1)c1ccc2ccccc2c1O	x	x	x	x	x	2%
Nc1ccc2nc(SCc3ccccc3F)sc2c1	-11%	-2%	71*	2%	87*	-26%
CCOC(=O)c1sc(NC(=O)c2ccccc2OCC)nc1C	2%	3%	36*	x	69	-3%
O=C(/C=C/c1ccccc1)N1CCC(c2ccccc2)C1 (configuration not stated)	-27%	-4%	59*	-19%	74*	-7%
Cc1cccc(-c2oc3ccccc3c2C#CCCO)c1	-1%	5%	1	-48%	10	4%
Cc1nc2c(OCc3cc(Cl)cc(Cl)c3)cccn2c1N(C)C(=O)CCC1CCCC1	x	x	x	x	x	-3%
COc1ccc(-c2nc3ccccc3c(=O)n2O)cc1	-1%	-6%	11	-68%	7	-3%
O=C(OCC(=O)C12CC3CC(CC(C3)C1)C2)c1cccnc1Cl	26%	1%	20*	-11%	29	3%
O=C(/C=C/c1ccccc1[N+](=O)[O-])NCc1ccccc1Cl	0%	-5%	50*	x	60	2%
O=C(CS(=O)(=O)c1cccc2nsnc12)Nc1ccc(F)cc1F	x	x	x	x	x	4%
c1ccc(CCSc2ncnc3nc[nH]c23)cc1	-3%	0%	29*	-10%	39*	-3%
N#Cc1c(NC(=O)c2cc(C3CC3)on2)sc2c1CCC2	-14%	0%	1	-57%	-3	-10%
O=C(CN1CCCC1)Nc1ccc(NC(=O)Nc2ccccc2Cl)cc1	3%	0%	25*	-10%	50	-4%
CCc1ccc(OCC(=O)N/N=C(\C)c2ccc3c(c2)OCCO3)cc1	-27%	2%	13*	-15%	-10	1%
O=C(Nc1ccccc1C(=O)N/N=C/c1ccco1)c1ccc(F)cc1	-66%	16µM*	15	13%	14	-1%
O=C(Nc1ccc(Cl)c(S(=O)(=O)Nc2ccccc2Cl)c1)c1cccs1	-64%	4%	-4	16%	-7	1%
O=[N+]([O-])c1ccc(Cl)cc1Sc1nc2ccccc2o1	-13%	-1%	0	-16%	17	0%
COc1cccc(C(=O)NCCCNc2nc3cc(C)cc(C)c3cc2C#N)c1	x	x	x	x	x	8%
